# Results: PubChem BioAssay AID686978 (National Center for Advancing Translational Sciences (NCATS), 2013)
# The campaign covered roughly 420,000 compounds. About 64,000 (15%) were called active. Inconclusive results (about 27%) are left out. The call rests on the fitted dose curve; in most records, active means well fitted inhibition curve with a large enough effect; inconclusive means small, poorly fitted or top-dose-only effect; inactive means flat fitted curve, though single readings scatter. Only a sample is shown. Where a call stands in place of a potency, no number is given.
# Assay: qHTS for Inhibitors of human tyrosyl-DNA phosphodiesterase 1 (TDP1): qHTS in cells in absence of CPT; further: nearly all actives have a fitted effect of over 55% in size
# Settings: DT40 Tdp1-/- hTDP1 cells, no CPT, ATP luminescence, 48 h; activity change, negative = growth inhibition: at 46.2 µM (top of the series)
# Outline: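 Chicken DT40 Tdp1-/- cells stably complemented with human TDP1 were seeded at 400 cells/well with DMSO in place of 20 nM camptothecin. After compound pinning, cells grew at least 48 hr at 37 °C; viability read by CellTiter-Glo luminescence.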
# Potency means the concentration at half of the fitted maximal effect.
row,SMILES,Potency
1,Cc1nc2c(OCc3cccc(Cl)c3)cccn2c1N(C)CC1CC1,20.6 µM (active)
2,COc1ccc(C(C)(O)c2nc(-c3ccc(C)c(C)c3)cs2)cc1 (stereo not given),18.4 µM (active)
3,Cc1nn(Cc2ccccc2)c(C)c1NS(=O)(=O)c1ccccc1,inactive
4,COC(=O)C(C)Oc1ccc2c(c1)O/C(=C\c1cccc(Br)c1)C2=O (stereo not given),inactive
5,CCCn1nnnc1NCc1ccc(OC)cc1,inactive
6,O=C(CSc1nc2ccccc2[nH]1)c1cccs1,inactive
7,COc1ccc(CNS(=O)(=O)c2cc3c4c(c2)CCN4C(=O)CC3)cc1,inactive
8,O=S(=O)(c1ccccc1)c1nc(Cc2ccccc2)oc1N1CCOCC1,inactive
9,CCn1cc(/C=C(\NC(=O)c2cc(OC)c(OC)c(OC)c2)C(=O)N2CCN(C)CC2)c2ccccc21,inactive
10,CCOc1ccc(N2C(=O)CC(N(O)c3ccccc3)C2=O)cc1 (stereo not given),inactive
11,c1ccc2c(c1)OCCOCCOCCO2,inactive
12,COCCNc1nc2nonc2nc1N1CCCC1c1nccs1 (stereo not given),inactive
13,CCOc1ccc(Br)cc1S(=O)(=O)Nc1cccc(S(=O)(=O)N(CC)CC)c1,inactive
14,COc1cc(OC)c(NC(=O)c2c3c(nn2C)-c2ccccc2SC3)cc1Cl,16.4 µM (active)
15,CC(C)CCn1cnc2c1c(=O)n(CC(=O)NC(N)=O)c(=O)n2Cc1ccccc1,inactive
16,O=C1CN(C(=O)COC(=O)c2cnc(Cl)c(Cl)c2)c2ccccc2N1,inactive
17,Cc1cc(C)nc(Nc2n[nH]c(-c3ccccc3N)n2)n1,inactive
18,Cc1ccc(N(C(=O)Cc2cccs2)C2C=CS(=O)(=O)C2)cc1Cl (stereo not given),inactive
19,O=C(NCC(O)c1nc2ccccc2[nH]1)c1ccc(Br)cc1 (stereo not given),inactive
20,O=C(Nc1ccc(Cl)c(Cl)c1)N1CC=C(c2ccccc2)CC1,20.6 µM (active)
21,Cc1cc(C(=O)COC(=O)CNC(=O)c2ccc(F)cc2)c(C)n1Cc1ccco1,inactive
22,Cc1ccc(Cn2c(C)c3cnn(CC(=O)NCc4ccccc4)c(=O)c3c2C)cc1,2.91 µM (active)
23,CC(=NNC(=O)c1ccncc1)c1ccc(Cl)c(Cl)c1,inactive
24,CN(CCc1cnn(C)c1)Cc1cn(C)nc1-c1ccccc1F,inactive
25,Cc1ccc(S(=O)(=O)N2CCOCC2)cc1C(=O)NCc1ccc(F)cc1,inactive
26,O=c1ccc2cc(S(=O)(=O)NCCCc3ccccc3)ccc2[nH]1,inactive
27,CCC(=O)Nc1ccc(C(=O)CSc2nnc(CNc3ccc(Cl)cc3)o2)cc1OC,12.6 µM (active)
28,Nc1nc(SCC(=O)Nc2cc(C(F)(F)F)ccc2Cl)[nH]c(=O)c1NC(=O)c1ccco1,inactive

row,SMILES,Potency
1,Cn1nc(C(C)(C)C)c(NC(=O)c2sccc2Cl)c1C(C)(C)C,inactive
2,CCc1nnc(NC(=O)c2cccc(S(=O)(=O)N(C)c3ccc(OC)cc3)c2)s1,inactive
3,CCOC(=O)C1CCN(C(=O)CSc2cc(=O)n(C)c3ccccc23)CC1,inactive
4,Cc1nc(N2CCOCC2)sc1C(=O)NN,inactive
5,C=CS(=O)c1sc(Cl)c(N2CCOCC2)c1[N+](=O)[O-] (stereo not given),1.03 µM (active)
6,C/C(=N\NC(=O)c1cccnc1)c1ccc(-n2ccnc2)cc1,inactive
7,CCC(C(=O)NC1CCCCC1)N(C(=O)c1snc(C(N)=O)c1N)c1ccc(OC)cc1OC (stereo not given),23.1 µM (active)
8,O=C(NCc1cccnc1)c1cc(S(=O)(=O)N2CCOCC2)c(Cl)cc1Cl,inactive
9,CC1CC(C)CN(S(=O)(=O)c2ccc(C(=O)NN3CCOCC3)cc2)C1 (stereo not given),inactive
10,Nn1c(SCC(=O)Nc2nccs2)nnc1-c1ccco1,inactive
11,O=C(COc1ccc(Cl)cc1)Nc1ccc2c(c1)OCO2,inactive
12,CCC1CCc2c(sc(NC(C)=O)c2C#N)C1 (stereo not given),inactive
13,NC(=S)NN=C1CCCC(C(F)(F)F)C1 (stereo not given),23.1 µM (active)
14,O=C(Nc1ccc2nc(SCCOc3ccccc3)sc2c1)c1ccco1,23.1 µM (active)
15,CCOC(=O)c1sc(-c2cccc([N+](=O)[O-])c2)cc1N,inactive
16,O=C(O)C1=C(C(=O)O)C2CCC1C2,inactive
17,CC(Sc1nncn1C)C(=O)NCCC1=CCCCC1 (stereo not given),inactive
18,CN1CCN(C(=O)C2C3C=CC(C3)C2C(=O)O)CC1 (stereo not given),inactive
19,NC(=O)C1(N2CCCCC2)CCN(C2CC(=O)N(Cc3ccc(N4CCCC4=O)cc3)C2=O)CC1 (stereo not given),inactive
20,COc1ccc2[nH]c(=O)c(CN(Cc3cccnc3)S(=O)(=O)c3ccccc3F)cc2c1,18.4 µM (active)
21,Cc1cccc(NC(=O)Nc2ccc(OCc3ccccc3)cc2)n1,inactive
22,COc1ccc(NC(=S)N2CCc3cc(OC)c(OC)cc3C2)cc1,inactive
23,Cc1ccc(CC2C(=O)N(c3ccc(F)cc3)C(=O)C2C)cc1 (stereo not given),inactive
24,CCC(=O)Nc1ccc(C)cc1-c1nc2ccccc2n(Cc2ccccc2)c1=O,inactive
25,O=C(COC(=O)Cn1[nH]c(=O)c2ccccc2c1=O)Nc1c(Cl)cccc1C(F)(F)F,inactive
26,COc1cccc(NC(=O)CC(c2ccc(OC(C)C)cc2)c2ccccc2OC)c1 (stereo not given),11.6 µM (active)
27,O=C(COc1ccc(Cl)cc1)Nc1ccc2oc(=O)ccc2c1,inactive
